Laboratory results from PubChem BioAssay AID977622 (Broad Institute, 2014).
The whole screen tested about 1,900 compounds, of which fewer than 10 were called active. Inconclusive results (about 39%) are left out.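 Rule for the calls: active = Green signal of the normal strain falls at least twice as much as red signal of the resistant mutant, with overall culture growth loss under a set limit; inconclusive = no clear call, values can overlap the other calls; inactive = the rest.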 The list is a sample of the results.

Columns and labels:
[1] = wild-type E. coli growth inhibition versus h38 humanized strain – h38 mutant RFP, wild-type GFP, cherry-pick, dose response (AID 977622); settings: 24 h; activity change: E. coli mixed culture, total growth OD600 at 50 uM, at 50 µM; E. coli WT ribosome GFP fluorescence, mixed culture, at 50 µM (top of the series)
[2] = test system: E. coli h38 humanized mutant ribosome RFP fluorescence, mixed culture, 24 h; assay: as above; settings: h38 mutant RFP at 50 uM; at 50 µM

Compound | activity change [1] [%] | outcome [1] | activity change [2] [%]
Cc1ccccc1CSCC(=O)Nc1ccccc1F | 0.464 | inactive | -14.9
Cc1ccc(-n2nnnc2SCC(=O)NC2CCCc3ccccc32)cc1 (centres undefined) | – | inactive | 6.43
Cc1ccc(C(=O)Nc2cccc3[nH]c(C(F)(F)F)nc23)cc1 | -24.3 | inactive | -27.5
CS(=O)(=O)Nc1ccccc1C(=O)NCCSc1ccccc1 | – | inactive | -11.5
O=C(C[n+]1ccn(-c2ccccc2)c1)c1ccc([N+](=O)[O-])cc1 | -2.75 | inactive | -5.23
CCOC(=O)c1cnc2ccccc2c1NCc1ccco1 | -29.3 | inactive | -3.48
NC(=O)C1CCN(c2cc(Cl)ccc2[N+](=O)[O-])CC1 | -7.61 | inactive | -0.291
COCCn1c(SCc2nc3ccccc3s2)nc2ccccc21 | 15.3 | inactive | 9.77
CC(=O)c1cccc(NC(=O)COC(=O)CCC(=O)c2ccc(F)cc2)c1 | -8.28 | inactive | 14.5
OCCC1CN(Cc2cnc(-c3ccc(Cl)cc3)nc2)CCN1C1CCCCC1 (centres undefined) | -4.88 | inactive | –
CN1c2ccccc2-c2nc3ccccc3n2C1c1ccncc1 (centres undefined) | -2.28 | inactive | -4.12
C=C1c2cc3c(cc2NC(=S)N1Cc1ccccc1)OCO3 | -19.2 | inactive | -23.6
CC(=O)c1cccc(NC(=O)C2CCCN(S(C)(=O)=O)C2)c1 (centres undefined) | 4.2 | inactive | –
CC(C)CC#Cc1ccc([C@@H]2[C@@H](CO)N3C(=O)CN(C(=O)Cc4ccccc4)C[C@@H]23)cc1 | 9.26 | inactive | 19.9
OC(COc1ccc(Cl)cc1)CN1CCN(c2ccccn2)CC1 (centres undefined) | -8.02 | inactive | –
CN(CC(=O)Nc1cccc(F)c1)C(=O)Cn1c(=O)oc2ccccc21 | 2.16 | inactive | 60
CCN(CC)S(=O)(=O)c1ccc(O)c(C(=O)OCC(=O)NC23CC4CC(CC(C4)C2)C3)c1 | -19.8 | inactive | –
CC1(CCC(=O)N2CCCC(N3CCN(c4ccc(F)cc4)CC3)C2)CC1 (centres undefined) | -2.02 | inactive | 22.3
CCc1ccc(NC(=O)CCc2c(C)nn(-c3ccc(N4CCCCC4)nn3)c2C)cc1 | -4.17 | inactive | -12.8
COc1cccc(C(=O)c2c[nH]c(C(=O)NCc3cccnc3)c2)c1 | -3.41 | inactive | 13.5
COc1ccc(NS(=O)(=O)c2cc(NC(=O)CNC(=O)c3cccc(OC)c3)ccc2C)cc1 | -27.6 | inactive | -12.3
O=C(Nc1ccc(Cl)cn1)c1ccc([N+](=O)[O-])o1 | -3.86 | inactive | 54.7
COc1cccc(CC(=O)OC(C)C(=O)NCc2ccc3c(c2)OCO3)c1 (centres undefined) | -31 | inactive | 6.13
O=S(=O)(Cc1ccccc1)N1CCCCN2[C@@H](CO)[C@H](c3ccc(C#Cc4ccccc4)cc3)[C@@H]2C1 | 2.15 | inactive | 11.8
Nc1[nH]c(C(=O)c2ccccc2)c(-c2ccc(Cl)cc2)c1C(=O)NCCc1c[nH]c2ccccc12 | -15.2 | inactive | 2
Cc1ccccc1-n1c([C@@H]2C[C@H]2c2ccccc2)n[nH]c1=S | -23.8 | inactive | –

Compound | activity change [1] [%] | outcome [1] | activity change [2] [%]
COc1ccc(OC)c(NC(=O)COC(=O)CCNc2ccccc2OC)c1 | -9.13 | inactive | -0.869
Cc1ccc(NC(=O)c2ccc3c(c2)OCO3)cc1S(=O)(=O)N1CCOCC1 | -35.8 | inactive | -6.07
COc1ccc(NC(=O)CN(c2ccccc2OC)S(=O)(=O)c2cccs2)cc1Cl | -14.2 | inactive | 19
Cc1cccc(OCCC(=O)N(C)CC(=O)Nc2cccc3ccccc23)c1 | -25.4 | inactive | 27.9
COCc1[nH]nc2c1C(c1ccc3c(c1)OCO3)N(c1ccc(OC)cc1)C2=O (centres undefined) | 1.74 | inactive | –
O=C(c1cc(COc2ccc(F)cc2F)on1)N1CCCC(c2ccccc2)C1 (centres undefined) | 5.17 | inactive | -5.01
CCOC(=O)Cc1csc(SCC(=O)Nc2cc(C)ccc2OC)n1 | -33.1 | inactive | 38.6
CC(=O)Nc1cccc(OCc2ccc([N+](=O)[O-])cc2)c1 | -10.5 | inactive | -23.9
CC(CCc1ccccc1)NC(=O)CNC(=O)COc1ccccc1 (centres undefined) | -14.6 | inactive | 9.58
O=S(=O)(NOCc1ccc(Cl)cc1)c1ccc(Cl)cc1 | -42.8 | inactive | -52
O=C(c1cccc2ccccc12)C1CCCN(C(=O)CCc2cnccn2)C1 (centres undefined) | -12 | inactive | -5.75
C[C@@H]1CN([C@@H](C)CO)C(=O)c2cc(NC(=O)Nc3cccc4ccccc34)ccc2O[C@@H](C)CCCCO[C@H]1CN(C)C | -2.41 | inactive | -18
C[C@]12C(=O)N(c3ccc(F)cc3)C(=O)N1[C@@H]1c3ccccc3OC[C@@H]1[C@H]2c1ccccc1 | -20.2 | inactive | -13.6
O=C(O)c1cccc2c1-c1ccc([N+](=O)[O-])cc1C2=O | -0.103 | inactive | -6.27
COc1ccc([C@H]2C[C@H](O)C[C@@H](CCn3cc(-c4ccccc4)nn3)O2)cc1 | -21.6 | inactive | 19.3
O=C(Nc1ccc(F)cc1)N1CCCCN2[C@@H](CO)[C@H](c3ccc(-c4ccncc4)cc3)[C@@H]2C1 | 12 | inactive | -0.029
Cc1ccccc1S(=O)(=O)N1C[C@H]2CON(C)[C@H]2C[C@H]1c1cccc(-c2ccc(C#N)cc2)c1 | -28.1 | inactive | -10.7
CC(=O)Nc1cccc(OCCCOc2cccc([N+](=O)[O-])c2)c1 | -16.8 | inactive | 44.4
Nc1[nH]c(C(=O)c2ccccc2)c(-c2ccc3c(c2)OCO3)c1C(=O)NCCc1c[nH]c2ccccc12 | -18.1 | inactive | -20.2
Cc1ccc2nc(-c3ccc(Cl)cc3)c(Cc3ccccc3C(F)(F)F)n2c1 | -10.5 | inactive | 37.7
CC(C)n1nnnc1C1c2ccccc2C(=O)N1CCOc1ccccc1 (centres undefined) | -14.1 | inactive | -9.39
Cc1occc1-c1nnc(SCC(=O)Nc2nc(-c3ccccc3)cs2)o1 | -4.96 | inactive | 8.71
O=C(O)CC(CC(=O)Nc1ccc2ccccc2n1)c1ccccc1 (centres undefined) | -7.83 | inactive | 7.39
CCOC(=O)c1cccc(OC(=O)CCNC(=O)c2ccc(Cl)cc2)c1 | -36.4 | inactive | -3.29
C[C@H]1CN([C@@H](C)CO)C(=O)CCCn2nncc2CO[C@@H]1CN(C)Cc1ccccc1C(F)(F)F | -28.1 | inactive | -45.2
Cn1nc(C(=O)Nc2cccc(S(=O)(=O)N3CCCCC3)c2)c2ccccc2c1=O | -5.66 | inactive | -3.97

Compound | activity change [1] [%] | outcome [1] | activity change [2] [%]
O=S1(=O)N[C@H](Cc2ccccc2)COc2cc(N3CCSCC3)ccc21 | -14.3 | inactive | 12
CN(CCOc1ccccc1)S(=O)(=O)c1ccccc1C#N | -20.9 | inactive | –
CN(C)S(=O)(=O)c1cccc(C(=O)OCC(=O)c2ccc3c(c2)NC(=O)CO3)c1 | -6.04 | inactive | –
O=C(COC(=O)C1CC2C=CC1C2)Nc1ccc([N+](=O)[O-])cc1 (centres undefined) | -15.1 | inactive | -8.7
C[C@@H]1CN([C@@H](C)CO)C(=O)CCCn2nncc2CO[C@H]1CN(C)C(=O)Nc1cccc(C(F)(F)F)c1 | -2.42 | inactive | -7.01
Fc1cccc(Cc2c(-c3ccco3)nc3c4ccccc4ccn23)c1 | 3.21 | inactive | 15.9
O=C(c1ccccc1)C1Oc2ccccc2C2CC(c3cccs3)=NN12 (centres undefined) | -7.77 | inactive | 46.5
C=CCSc1cc(C)nc2c(-c3ccccc3)c(C)nn12 | -4.42 | inactive | -3.25
Cc1cc(C)c(OCC(=O)OCC(=O)N2CCc3ccccc3C2)c(C)c1 | -18.4 | inactive | -19.1
Cc1noc(C)c1NC(=O)Nc1ccc2c(c1)C(=O)N([C@H](C)CO)C[C@H](C)[C@H](CN(C)C(=O)Nc1ccc3c(c1)OCO3)OCCCC[C@@H](C)O2 | -29.4 | inactive | -22.3
COc1ccccc1NC(=O)CSc1nccn1Cc1ccc(F)cc1 | -34.2 | inactive | -43.9
COc1cc2ccccc2cc1C(=O)NCC(c1cccs1)N(C)C (centres undefined) | -20.3 | inactive | 10.8
COc1cccc(NC(=O)N(C)C[C@H]2Oc3ncc(C#Cc4cccnc4)cc3C(=O)N([C@H](C)CO)C[C@H]2C)c1 | -8.41 | inactive | -2.54
O=C(O)CC(CC(=O)Nc1ccc(Oc2ccccc2)cc1)c1ccccc1 (centres undefined) | -38.6 | inactive | -21.4
Cc1onc(-c2ccccc2Cl)c1C(=O)N1CCN(Cc2ccc3c(c2)OCO3)CC1 | -18.8 | inactive | -29.8
Cc1cc(C)nc(SCCC(=O)Nc2ccccc2Cl)n1 | – | inactive | 4.04
C=CCNc1ccc2c(c1)OC[C@H](CC(C)C)NS2(=O)=O | -16.5 | inactive | -12.1
CCCCCCCNC(=O)c1ccc(N2CCC3(CC2)OCCO3)c([N+](=O)[O-])c1 | -71.7 | inactive | 33.2
CCn1nc(C)cc1C(=O)N1CCCC(C(=O)c2ccc3ccccc3c2)C1 (centres undefined) | -3.63 | inactive | 3.47
CSc1ccccc1C(=O)NCCc1ccc(S(=O)(=O)N2CCCCC2)cc1 | -6.73 | inactive | –
CCOc1ncccc1C(=O)OCC(=O)NCCCc1ccccc1 | -34.2 | inactive | 13.1
Cn1cc(CN2CCCC(C(=O)Nc3cccc(-c4cc5ccccc5[nH]4)c3)C2)cn1 (centres undefined) | -25.9 | inactive | -29
COc1ccccc1CC(=O)NCCCc1ccccc1 | 0.195 | inactive | 28.9
CN1C(=O)c2cc(NC(=O)c3cccc(F)c3)ccc2OC[C@H]2O[C@@H](CC(=O)NCC3CCCCC3)CC[C@@H]21 | -45.8 | inactive | -19.3
C[C@H](CO)N1C[C@H](C)[C@H](CN(C)C(=O)Nc2ccc(F)cc2)Oc2c(NC(=O)Nc3ccccc3)cccc2C1=O | -24.1 | inactive | 16.4
